Structures are written as SMILES. Hit rate of the full screen: of about 69,000 compounds, about 8,600 (12%) showed an effect of 50% or more. The sample as a whole holds a higher share of strong results than the screen did.

The test has as its system Plasmodium berghei. As to the kind of experiment: Screen against P. berghei liver stage (PbLuc), transformed with Luciferase, at 10uM. The format is functional, HepG2. The conditions noted are these: tested at 10 uM.
As for `O=C(c1ccco1)N1CCOCC2(C1)CN(c1ccccn1)C(=O)CO2` (stereo not drawn), the INHIBITION is on record as 22.4%.

Turning to `CCN1C(=O)CCCC12CCCN(C(=O)c1cc(C)oc1C)C2` (stereo not drawn), the INHIBITION came to -17.1%.

Take `NCCC1CN(Cc2cnc3c(-c4ccccc4)cnn3c2)CCO1` (stereo not drawn): the INHIBITION was 40.7%.

On to `CNC(=O)CN1CCC(NC(=O)N(C)Cc2c(C)noc2C)CC1`, for which the INHIBITION came out at 34.25%. The figure for `CC(C)N1CCCn2nc(C(=O)NCc3ccccc3F)cc2C1` is 62.6%; for `COCCCN(CCOC)Cc1nc2c(cnn2C)c(=O)[nH]1` it is 25.1%.

Take `COc1cncc(-n2ccnc2-c2ccc(C(=O)O)s2)c1`: the INHIBITION is on record as 14.6%. On to `CNC(=O)[C@@H]1C[C@H]2CN(C(=O)c3ccco3)C[C@H]2N1C`, for which the INHIBITION is listed as 7.84%. Turning to `CN(C)c1cc(C(=O)N2CCCN(Cc3cscn3)CC2)ccn1`, the INHIBITION came to 20.1%.

In the case of `Fc1cccc(NCc2ncc[nH]2)c1`, the INHIBITION is on record as 10.3%.

In the case of `O=C1CC2(CCCNC2)C(=O)N1Cc1cccc(Cl)c1` (stereo not drawn), the INHIBITION came to -4.82%. For `COc1ccc(CN)c(OC(F)F)c1`, the INHIBITION amounted to 48.9%. To `CCOc1ccc(OCC(O)CN2CCN(S(C)(=O)=O)CC2)cc1` (stereo not drawn) belongs -67.3%. As to `Cc1nn(C)c(C)c1NC(=O)CCn1ncc2ccccc21`, the INHIBITION was 35.8%.

As to `Cc1cn2nc(N3CCN(Cc4c(C)noc4C)CC3)sc2n1`, the INHIBITION was 58.5%. To `Cc1cc(NC(=O)CNCc2csc(-c3cnccn3)n2)ccc1Cl` belongs 52.2%. Turning to `Cc1nn(-c2ccc(C(=O)O)cc2)c2c1C(C(C)C)SCC(=O)N2` (stereo not drawn), the INHIBITION is reported as -2.39%. For the molecule `COCCN1CCO[C@@H]2CN(C(=O)c3ccc4[nH]ccc4c3)CC[C@@H]2C1`, the INHIBITION is listed as 1.36%.

As to `Cc1nn(C)c(N2CCOCC2)c1CNC(C)c1ccccn1` (stereo not drawn), the INHIBITION worked out at 36.2%. Take `O=C(c1ccc[nH]1)N1CCn2cc(Cn3cncn3)nc2C1`: the INHIBITION is given as 10.8%. To `Cn1nccc1C1CCN(Cc2csc(-c3ncccn3)n2)CC1` belongs 11.1%; to `CCCN1CCC(CC(=O)N[C@H](C(=O)O)c2cccc(F)c2F)CC1`, 53%; to `O=C(NCc1ccccn1)[C@H]1COC[C@H]2CN(Cc3ccoc3)C[C@H]21`, 31.8%. The figure for `N#Cc1ccc(S(=O)(=O)NC(=O)c2csc(-c3ccco3)n2)cc1` is 54.3%. `Cc1cccc(CN2CC[C@@H]3[C@@H]2CCN3C(=O)Cc2cccs2)n1`: the INHIBITION is 42.1%. On to `N#CC1(NC(=O)c2ccc(-c3nc(C4CC4)n[nH]3)cc2)CCC1`, for which the INHIBITION is on record as 28.8%. As to `CCc1ccc(C(=O)N2CCN(CCO)CC2)o1`, the INHIBITION is on record as -13.5%. The figure for `CCN1CCCN(C(=O)c2ccc(NC(=O)CC(C)C)c(C)c2)CC1` is 76.6%.

`CC(C)CN1CCC2(C=C(C(=O)N3CCCC3)c3ccccc32)CC1`: the INHIBITION stood at -17%.

With `CC(=O)N1CCCC(c2cnc(-c3c(C)nn(C)c3C)cn2)C1` (stereo not drawn), the INHIBITION is 47.8%. The figure for `COCC(=O)Nc1ccccc1Sc1c(C)n[nH]c1C` is 60%; for `Nc1cc2c(nn1)CCN(C(=O)CCc1ccc3c(c1)OCO3)C2` it is 32.9%; for `CN(C)c1ccc(CNC(=O)c2ccc(Cl)cc2F)cc1` it is 14.2%. To `Cc1cnc(N2Cc3nccn3CC(Cn3ncccc3=O)C2)nc1` (stereo not drawn) belongs 38.2%; to `Cc1nn(-c2ccccc2)c(C)c1CN1CCNCC1`, 40.9%; to `CCC1=N[C@@]2(CC[C@@H]3CN(Cc4ccccc4C)C[C@@H]32)C(=O)N1C`, 46.6%. On to `NC(=O)CN1CCCC1c1cncc(Oc2ccc(Cl)cc2)n1` (stereo not drawn), for which the INHIBITION was 13.5%. The figure for `Cn1cc(NC(=O)c2cccc(-n3cnnn3)c2)cn1` is 53.7%; for `O=C(CN1CCc2ccccc2C1)NCc1cc2n(n1)CCCNC2` it is -16.8%. Regarding `N#Cc1ccc(CN2CC3(CCCCN3c3cccnc3)CC2=O)cc1` (stereo not drawn), the INHIBITION was 57.1%. To `CCN(CC)CCN1CCO[C@H]2[C@@H](OCc3ccncc3)CC[C@@H]21` belongs 29%; to `CCN1CC(COC(=O)c2cccc(Br)c2)CC1=O` (stereo not drawn), 16.8%. Take `Cc1nc(CN2CCC(c3ccnn3CCO)CC2)oc1C`: the INHIBITION is -12.2%. To `Cc1noc(CC2CCN(C(=O)C(c3ccccc3C)N(C)C)CC2)n1` (stereo not drawn) belongs -21.1%. To `Fc1ccc(C2CCCN2Cc2nc(Cc3ccccc3F)no2)cc1` (stereo not drawn) belongs 25.8%; to `CC(=O)N1CCCC1CCc1ccnc(-c2cncnc2)c1` (stereo not drawn), 27.45%; to `Cc1cncc(C2CCCN(C(=O)c3cnco3)C2)n1` (stereo not drawn), 39.7%. The figure for `CN(CC(=O)N1CCCCC1c1nccs1)C1CC1` (stereo not drawn) is 13.6%.

Take `Cn1ccc(C(=O)N2CCN(c3nccs3)CC2)cc1=O`: the INHIBITION is recorded as 28.8%. The figure for `CCS(=O)(=O)Nc1ccc2oc(C)c(C(C)=O)c2c1` is 28.5%; for `Cc1cc(C(=O)NCc2ccc(F)cc2)c2c(C3CCCN3)noc2n1` (stereo not drawn) it is 31.7%; for `COc1ccc2nc(C3CC3)cc(C(=O)NCc3noc(C)n3)c2c1` it is 57.2%. To `COCCN1CCOCC2(CCN(c3cnccn3)CC2)C1` belongs 29.4%.

The values above are taken from ChEMBL document CHEMBL4513216, “Probing the Open Global Health Chemical Diversity Library for Multistage-Active Starting Points for Next-Generation Antimalarials” (ACS Infect Dis, 2020).
